Assay outcomes deposited in PubChem by National Center for Advancing Translational Sciences (NCATS).
DT40 TDP1 CPT: DT40-hTDP1 cell growth loss with CPT; 420,000 compounds, 12% hits; chicken DT40 Tdp1-/-;hTDP1 cells + 20 nM CPT, ATP luminescence, 48 h; Potency, µM (titrated, usually from 46.2 µM), for inactives: at the highest dose activity change, negative = growth inhibition, hits mostly inhibitors; further: potency means the concentration at half of the fitted maximal effect; nearly all actives have a fitted effect of over 55% in size
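Chicken DT40 Tdp1-/- cells complemented with human TDP1, 400 cells/well, exposed to compounds plus 20 nM camptothecin for at least 48 h at 37 C; viability read as ATP content by CellTiter-Glo luminescence.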
HT1080 IDH1KD tx: kills HT-1080 cells with IDH1 knockdown. HT-1080 IDH1 knockdown viability, ATP luminescence, 48 h. Potency, µM (highest dose often 46.1 µM), for the others: at the top dose activity, negative = toxicity, hits mostly cytotoxic. 360,000 compounds, 2% hits. AID 686971;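 further: potency means the concentration at half of the fitted maximal effect; 0% = DMSO wells and -100% = cell-free medium wells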
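% activity derives from luminescence (CellTiter-Glo), normalised to DMSO and no-cell wells. HT-1080-IDH1KD cells, 750/well, had 48 h compound exposure at 37 °C.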
DT40 TDP1 no CPT: qHTS for Inhibitors of human tyrosyl-DNA phosphodiesterase 1 (TDP1): qHTS in cells in absence of CPT; DT40 Tdp1-/- hTDP1 cells, no CPT, ATP luminescence, 48 h; Potency, µM (top dose mostly 46.2 µM), for inactives: top-dose activity change, negative = growth inhibition, hits mostly inhibitors; 420,000 compounds, 15% hits; AID 686978, 2013; further: potency means the concentration at half of the fitted maximal effect; nearly all actives have a fitted effect of over 55% in size
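Chicken DT40 Tdp1-/- cells stably complemented with human TDP1 were seeded at 400 cells/well with DMSO in place of 20 nM camptothecin. After compound pinning, cells grew at least 48 hr at 37 °C; viability read by CellTiter-Glo luminescence.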
HT1080-NT tox: kills 2HG-producing HT-1080-NT fibrosarcoma cells | AID 686970 | Potency, µM (top dose mostly 46.1 µM), for inactives: top-dose activity, negative = less viability, most hits filed as cytotoxic | HT-1080-NT fibrosarcoma viability, CellTiter-Glo ATP luminescence, 48 h | 360,000 compounds, 1.6% hits;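 further: NT is the 2HG producing partner of a matched IDH1 knockdown line; potency means the concentration at half of the fitted maximal effect; 0% = DMSO-treated cells and -100% = media-only wells without cells; nearly all actives have a fitted effect of over 55% in size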
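Luminescent CellTiter-Glo readout after 48 hours of compound exposure at 37 degrees C defined viability of HT-1080-NT cells. Activity was normalized to DMSO wells and cell-free media wells; concentration-response curves were fitted and assigned curve classes.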
IL1B secr inh: inflammasome signaling inhibition, IL-1 beta readout. 360,000 compounds, 4.7% hits. activity change, % at 57.5 µM. THP-1 LPS/ATP IL-1B secretion, AlphaLISA, 16 h; hits give low values; in the data active means activity change below about -50%; inconclusive means mostly about -30% to -49%
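THP-1 cells pretreated 1 hr with compounds (up to 57.5 uM final), then stimulated with LPS (250 ng/mL final) plus ATP (1.25 mM final); secreted IL-1B measured by AlphaLISA after 16 hr, decreased signal indicating inhibition.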
Numbers without * were called inactive. Only some compounds are listed: those with a hit (about 19% of all), similar ones and a draw of the others. Unless noted, the call rests on the fitted dose curve; in most records, active means well fitted curve in the direction sought with a large enough effect; inconclusive means small, poorly fitted or top-dose-only effect, or another doubt; inactive means no such curve, though single readings can be large; an effect the other way counts as inactive or inconclusive. Unless noted, on the % scale 0 is the no-effect control and ±100 the full control effect.

What do the screens show for `CC1(C(=O)NCc2ccccc2)Cc2c(-c3ccc(C(N)=O)cc3)ccnc2O1` (stereo not given)?
DT40 TDP1 CPT: 1.64µM*; HT1080 IDH1KD tx: 1.46µM*; DT40 TDP1 no CPT: 2.06µM*; HT1080-NT tox: inconclusive; IL1B secr inh: 44.2

Results for COc1cc(NC(=O)C(C)Oc2ccccc2)c(OC)cc1NC(=O)c1ccccc1 (stereo not given) ?
DT40 TDP1 CPT: 20.6µM*; HT1080 IDH1KD tx: -11.0%; DT40 TDP1 no CPT: inconclusive; HT1080-NT tox: -2.4%; IL1B secr inh: -17.2

Results for CCOC(=O)[C@@H]1[C@H]2COc3ccc(Br)cc3[C@@H]2N2C(=O)N(c3cccc(F)c3)C(=O)[C@@]12C ?
DT40 TDP1 CPT: 25.9µM*; HT1080 IDH1KD tx: -4.2%; DT40 TDP1 no CPT: 18.4µM*; HT1080-NT tox: -1.1%; IL1B secr inh: 10.0

Results for COc1ccc(C(c2c(O)ccc3ccccc23)N2CCOCC2)c(OC)c1 (stereo not given) ?
DT40 TDP1 CPT: inconclusive; HT1080 IDH1KD tx: inconclusive; DT40 TDP1 no CPT: 29.1µM*; HT1080-NT tox: -8.3%; IL1B secr inh: 0.0

Results for CCCCCCSc1cc(-c2nc3cc(C)ccn3c2NC2CCCCC2)ccc1OC ?
DT40 TDP1 CPT: inconclusive; HT1080 IDH1KD tx: 6.4%; DT40 TDP1 no CPT: 16.4µM*; HT1080-NT tox: 1.1%; IL1B secr inh: -21.2

What do the screens show for `O=c1c(S(=O)(=O)c2ccc(Cl)cc2)cn(Cc2cccc(F)c2)c2ccc(F)cc12`?
DT40 TDP1 CPT: inconclusive; HT1080 IDH1KD tx: 1.2%; DT40 TDP1 no CPT: inconclusive; HT1080-NT tox: -4.0%; IL1B secr inh: 0.0

Results for CCOC(=O)C1=C(C)NC2=C(C(=O)C(C(=O)OCC)C(c3ccco3)C2)C1c1ccccn1 (stereo not given) ?
DT40 TDP1 CPT: -27.6%; HT1080 IDH1KD tx: 11.5%; DT40 TDP1 no CPT: inconclusive; HT1080-NT tox: 1.4%; IL1B secr inh: 4.5

Results for COc1cccc(NC2c3ccccc3C(=O)N2Cc2ccco2)c1 (stereo not given) ?
DT40 TDP1 CPT: 20.6µM*; HT1080 IDH1KD tx: -2.3%; DT40 TDP1 no CPT: 23.1µM*; HT1080-NT tox: -5.0%; IL1B secr inh: 0.0

What do the screens show for `Cc1ccc(C(=O)NNC(=O)c2ccc(S(=O)(=O)N3CCCCC3)cc2)cc1`?
DT40 TDP1 CPT: 5.17µM*; HT1080 IDH1KD tx: inconclusive; DT40 TDP1 no CPT: 23.1µM*; HT1080-NT tox: -0.1%; IL1B secr inh: 10.3

What do the screens show for `N#Cc1ccc(S(=O)(=O)N2CCCCC2c2cc(C(=O)NCc3cccnc3)no2)cc1` (stereo not given)?
DT40 TDP1 CPT: inconclusive; HT1080 IDH1KD tx: 3.3%; DT40 TDP1 no CPT: inconclusive; HT1080-NT tox: 3.0%; IL1B secr inh: -1.9

How did O=S(=O)(NCC1CCN(c2ccc(S(=O)(=O)N3CCOCC3)cc2)CC1)c1ccccc1 do in these assays?
DT40 TDP1 CPT: -22.4%; HT1080 IDH1KD tx: -0.1%; DT40 TDP1 no CPT: inconclusive; HT1080-NT tox: -20.3%; IL1B secr inh: -13.3

What do the screens show for `COc1ccc(-n2c(CNc3ccc(C)cc3)nnc2SCc2ccccc2)cc1`?
DT40 TDP1 CPT: inconclusive; HT1080 IDH1KD tx: -16.5%; DT40 TDP1 no CPT: 16.4µM*; HT1080-NT tox: -13.3%; IL1B secr inh: -18.7

What do the screens show for `CCCCCOc1ccc(C(=O)NCC2(c3ccccc3)CCOCC2)cc1`?
DT40 TDP1 CPT: inconclusive; HT1080 IDH1KD tx: inconclusive; DT40 TDP1 no CPT: inconclusive; HT1080-NT tox: -4.7%; IL1B secr inh: -24.8

How did OC[C@@H]1CN(CCN2CCOCC2)C[C@H](n2cnc3c(N4CCOCC4)ncnc32)O1 do in these assays?
DT40 TDP1 CPT: -27.5%; HT1080 IDH1KD tx: 10.5%; DT40 TDP1 no CPT: -7.1%; HT1080-NT tox: 10.0%; IL1B secr inh: 20.4

What do the screens show for `Cc1ccc(CNC(=O)c2ccc(S(=O)(=O)N3CCCCCC3)cc2)cc1`?
DT40 TDP1 CPT: 20.6µM*; HT1080 IDH1KD tx: inconclusive; DT40 TDP1 no CPT: 4.11µM*; HT1080-NT tox: -14.2%; IL1B secr inh: 42.5

How did CCc1ccc(NC(=O)Cn2c(=O)c3cccn3c3ccccc32)cc1 do in these assays?
DT40 TDP1 CPT: 16.4µM*; HT1080 IDH1KD tx: inconclusive; DT40 TDP1 no CPT: 4.11µM*; HT1080-NT tox: inconclusive; IL1B secr inh: -0.7

Results for O=C(C[n+]1ccc(-c2ccccc2)cc1)Nc1ccc([N+](=O)[O-])cc1 ?
DT40 TDP1 CPT: 10.3µM*; HT1080 IDH1KD tx: -1.0%; DT40 TDP1 no CPT: 14.6µM*; HT1080-NT tox: -7.5%; IL1B secr inh: -18.9

What do the screens show for `COc1ccccc1-c1nccc(NCc2cccs2)n1`?
DT40 TDP1 CPT: 20.6µM*; DT40 TDP1 no CPT: inconclusive

What do the screens show for `O=C(O)CCc1nnc2cnc3ccccc3n12`?
DT40 TDP1 CPT: 4.3%; DT40 TDP1 no CPT: 2.1%

What do the screens show for `Cc1ccccc1S(=O)(=O)N(C)C[C@H]1OCc2cn(nn2)CCCC(=O)N([C@H](C)CO)C[C@@H]1C`?
DT40 TDP1 CPT: -5.2%; HT1080 IDH1KD tx: 28.0%; DT40 TDP1 no CPT: -15.1%; HT1080-NT tox: 1.0%; IL1B secr inh: -25.0

How did CN(CCc1ccccc1)C(=O)c1ccc(NC(=O)Cc2ccc(NC(=O)C3CCCN(C(=O)C4CCC4)C3)cc2)cc1 (stereo not given) do in these assays?
DT40 TDP1 CPT: 13µM*; HT1080 IDH1KD tx: -24.5%; DT40 TDP1 no CPT: 13µM*; HT1080-NT tox: -7.9%; IL1B secr inh: -4.0

How did COc1ccc(-n2nnc3c(SCC(=O)NCc4ccco4)ncnc32)cc1 do in these assays?
DT40 TDP1 CPT: inconclusive; HT1080 IDH1KD tx: inconclusive; DT40 TDP1 no CPT: 2.91µM*; HT1080-NT tox: -26.8%; IL1B secr inh: -16.2

What do the screens show for `C=CCSc1nnc(CNC(=O)c2ccc(Cl)cc2)n1CC`?
DT40 TDP1 CPT: 10.0%; HT1080 IDH1KD tx: 3.8%; DT40 TDP1 no CPT: 4.0%; HT1080-NT tox: -2.4%; IL1B secr inh: -69.2*

How did COc1ccccc1NC(=O)c1ccc(-c2nn(C)c(=O)c3ccccc23)cc1 do in these assays?
DT40 TDP1 CPT: inconclusive; HT1080 IDH1KD tx: 0.7%; DT40 TDP1 no CPT: 20.6µM*; HT1080-NT tox: -3.0%; IL1B secr inh: -55.6*

What do the screens show for `Cc1ccc2c(c1)C(CCN)C(=O)N2Cc1ccccc1` (stereo not given)?
DT40 TDP1 CPT: inconclusive; HT1080 IDH1KD tx: -2.9%; DT40 TDP1 no CPT: 20.6µM*; HT1080-NT tox: -16.3%; IL1B secr inh: -7.2

What do the screens show for `COc1cc(NC(=O)Nc2nc(C(N)Cc3ccc(C(F)(F)F)cc3)cs2)cc(OC)c1OC` (stereo not given)?
DT40 TDP1 CPT: 11.6µM*; HT1080 IDH1KD tx: 18.4µM*; DT40 TDP1 no CPT: 11.6µM*; HT1080-NT tox: 20.6µM*; IL1B secr inh: -29.8

How did CCc1ccc(C(=O)c2cn(CC(=O)Nc3ccc4c(c3)OCO4)c3ccc(CC)cc3c2=O)cc1 do in these assays?
DT40 TDP1 CPT: -3.6%; DT40 TDP1 no CPT: inconclusive

Results for Cc1sc(NC(=O)c2cc(-c3ccccc3)nc3ccccc23)c(C(N)=O)c1C ?
DT40 TDP1 CPT: 14.6µM*; HT1080 IDH1KD tx: -14.7%; DT40 TDP1 no CPT: 18.4µM*; HT1080-NT tox: -3.6%; IL1B secr inh: -25.1
